8 molecules from ChEMBL document CHEMBL4513139, “CO-ADD screening of University of Strathclyde (UK) compounds” can be followed below.

The subject of assay [1] is Klebsiella pneumoniae. The following applies: Concentration 32 ug.mL-1; ASSAY_TEST Inhibition of Bacterial Growth; detection method Absorption (OD600); MEDIA CAMHB; plate type 384well; NBS; CORNING #3640; time 18 hr.
For assay [2], the system named is Candida albicans. The conditions noted are these: 32 ug/mL.
Assay [3] concerns Cryptococcus neoformans. The following applies: Concentration 32 ug.mL-1; ASSAY_TEST Inhibition of Fungal Growth; detection method Resazurin; Absorption (OD600-OD570); plate type 384well; NBS; CORNING #3640. In general terms: Alamar Blue is a resazurin reagent that responds to reducing activity.

Each structure is given as a SMILES string. Entries with a potency or affinity are not part of this list.

Regarding `COc1cccc(C(=N)Nc2cc(C(=O)Nc3cc(C(=O)Nc4cc(C(=O)NCCCN5CCOCC5)n(C)c4)n(C)c3)n(C)c2)c1.O=C(O)C(F)(F)F.O=C(O)C(F)(F)F`, the Inhibition (commonly the relative decrease from the control value, in per cent) in assay [1] is 14.25%; in assay [2] it was 1.73%; in assay [3], -103.93%.
For `Cc1ccc(S(=O)(=O)NCCc2cn(Cc3cnc(C)nc3N)nn2)cc1` the same measures were 1.07%, 3.05% and -48.53%.
For `CN(C)CCCNC(=O)c1cc(NC(=O)c2cc(NC(=O)c3cc(NC(=N)N)cn3C)cn2C)cn1C.O=C(O)C(F)(F)F.O=C(O)C(F)(F)F` the same measures were 7.81%, 2.03% and -105.56%.
As for `Cc1ncc(Cn2cc(CC(N)C(=O)O)nn2)c(N)n1.Cl` (centres undefined), the Inhibition in assay [1] is -13.87%; in assay [2], 2.15%; in assay [3], -37.7%.
For `Cc1ncc(CO)c(N)n1` the same measures were -2.19%, -0.12% and -45.32%.
For `Cc1ncc(Cn2cc(CCCCO)nn2)c(N)n1` the same measures were 1.98%, 2.99% and -60.21%.
For `CC(C)c1sc(N)nc1C(=O)Nc1cc(C(=O)Nc2cc(C(=O)NCCN3CCOCC3)n(C)c2)n(C)c1.O=C(O)C(F)(F)F` the same measures were -2.63%, 3.25% and -112.04%.
With `Cn1cc(NC(=O)c2cc(NC(=O)CCC(=O)O)cn2C)cc1C(=O)NCCN1CCOCC1.O=C(O)C(F)(F)F`, the results for the Inhibition in assay [1], in assay [2] and in assay [3] were 14.45%, 1.67% and -38.65%, respectively.
